Sampled rows, rich in hits. Any-hit rate of the full collection: about 2.4%.
L929 necroptosis: blocks zVAD induced death of L929 cells; L929 zVAD necroptosis rescue, ATP luminescence, 24 h; with zVAD 60 µM; viability rescue, % at 10 µM; 0.38% of 220,000 active; AID 1377;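 active means activation, scaled between plate controls, above about 75%, limit read from the data; inactive means activation under that limit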;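 further: 0% = zVAD with DMSO and 100% = DMSO alone without zVAD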
WT yeast gro inh: growth inhibition of WT yeast, mitochondrial fusion screen | inhibition, % at 10 µM | mitochondrial fusion phenotypic screen, WT strain | 2.1% of 190,000 active; in the data active means inhibition above about 58%; tested in S. cerevisiae
PERK inhibitor: inhibitors of human PERK kinase | Q9NZJ5 | CHO PERK-DD fusion, SEAP luminescence translation reporter | inhibition, % at 5.6 µM | 0.17% of 220,000 active | AID 1416;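 active means inhibition above the mean inhibition of all tested compounds plus 3 SD, set separately per screening campaign, cut at about 2.9% in these data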;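 further: PERK kinase domain activated by AP20187 dimerizer at 100 nM; 0% = DMSO with dimerizer and 100% = rapamycin at 8.4 µM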
Target sequence (Q9NZJ5 whole entry, looked up, the tested form may be a part): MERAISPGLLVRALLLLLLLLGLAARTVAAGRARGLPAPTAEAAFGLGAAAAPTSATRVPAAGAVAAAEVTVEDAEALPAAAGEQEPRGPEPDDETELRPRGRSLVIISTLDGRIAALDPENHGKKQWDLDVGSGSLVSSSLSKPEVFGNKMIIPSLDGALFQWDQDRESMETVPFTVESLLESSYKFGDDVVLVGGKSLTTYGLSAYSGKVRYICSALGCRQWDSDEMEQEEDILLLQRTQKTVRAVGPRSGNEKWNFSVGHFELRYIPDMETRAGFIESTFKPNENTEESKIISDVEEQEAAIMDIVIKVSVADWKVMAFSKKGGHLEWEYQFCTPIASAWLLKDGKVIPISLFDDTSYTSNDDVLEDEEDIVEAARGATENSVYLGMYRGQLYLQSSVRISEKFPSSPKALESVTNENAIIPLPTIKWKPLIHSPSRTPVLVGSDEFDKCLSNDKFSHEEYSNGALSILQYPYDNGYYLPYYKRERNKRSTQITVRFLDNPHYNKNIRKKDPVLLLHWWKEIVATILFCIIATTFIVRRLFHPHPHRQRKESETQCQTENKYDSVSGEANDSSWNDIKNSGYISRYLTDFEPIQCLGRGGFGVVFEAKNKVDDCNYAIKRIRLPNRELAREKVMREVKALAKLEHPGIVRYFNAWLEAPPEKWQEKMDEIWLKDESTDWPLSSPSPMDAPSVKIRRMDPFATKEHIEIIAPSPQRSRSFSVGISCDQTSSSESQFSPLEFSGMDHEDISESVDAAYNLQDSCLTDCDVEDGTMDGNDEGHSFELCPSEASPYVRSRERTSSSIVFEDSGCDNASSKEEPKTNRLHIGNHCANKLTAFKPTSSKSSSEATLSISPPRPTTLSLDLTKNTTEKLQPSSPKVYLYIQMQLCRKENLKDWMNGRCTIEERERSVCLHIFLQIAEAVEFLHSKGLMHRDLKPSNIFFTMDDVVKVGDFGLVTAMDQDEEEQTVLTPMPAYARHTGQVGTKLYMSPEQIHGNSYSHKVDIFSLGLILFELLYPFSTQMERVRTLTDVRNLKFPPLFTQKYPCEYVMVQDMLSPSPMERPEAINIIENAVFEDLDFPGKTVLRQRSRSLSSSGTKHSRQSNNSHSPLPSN
TNF death inh: blocks TNF-alpha induced death of Jurkat FADD-/- cells. activation (protection from cell death), % at 10 µM. Jurkat FADD-/- TNF necroptosis rescue, ATP luminescence, 24 h; 0 = TNF only, 100 = no-TNF cells. AID 463075. 0.068% of 220,000 active;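 active means activation, meaning protection from cell death, of at least 50% relative to plate controls; inactive means activation below 50%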;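 further: necroptosis triggered by 40 ng/mL TNF-alpha added together with compound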
Redox H2O2 prof: compounds producing H2O2 with reducing agent – biochemical, NIH compound library profiling, artefact control for MLSCN library redox annotation, primary screen | DTT-dependent redox cycling H2O2, phenol red/HRP absorbance; 100% = 100 µM peroxide control, 0% = buffer | activation, % at 10 µM | 0.03% of 200,000 active | AID 878;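 active means activation of at least 50% relative to the plate's high and low controls in the primary single-dose screen; inactive means activation below 50%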;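 further: compound incubated with DTT at 0.8 mM final as the reducing agent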
PKD1 inh: PKD1 (human) kinase inhibition; Q15139; inhibition, % (no concentration beside the values); PKD1 kinase fluorescence polarization assay; AID 797; 0.056% of 200,000 active; in the data active means inhibition above about 50%
* marks the source's active call; other numbers are inactive results; x = not tested or not shown.

SMILES | L929 necroptosis | WT yeast gro inh | PERK inhibitor | TNF death inh | Redox H2O2 prof | PKD1 inh
Cc1ccc(S(=O)(=O)N(C)C)cc1NC(=O)C(C)OC(=O)/C=C/c1cccs1 (stereo not drawn) | -0.7 | x | -1.0 | -0.2 | x | x
O=C(CCn1c(=O)c2ccccc2n(CC(=O)NCCC2=CCCCC2)c1=O)NCc1ccco1 | 0.3 | -34.8 | -1.1 | -0.4 | -0.2 | -3.1
CCCCCCCn1c2c(c(=N)c3ccccc31)CCC2 | -1.2 | 81.3* | 0.4 | -8.0 | -0.6 | -3.6
CC(C)c1nc(SCc2c(F)cccc2Cl)c2c(=O)n(C)c(=O)n(C)c2n1 | -0.6 | 8.8 | 1.2 | -3.9 | -1.7 | 3.0
O=C1CSC(c2ccccc2)N1c1nnc(C23CC4CC(CC(C4)C2)C3)s1 (stereo not drawn) | 0.1 | 31.7 | 1.7 | 21.0 | -0.7 | -7.8
N#C/C(=C\c1cccn1-c1ccccc1)C(=O)NC1CCCCC1 | 0.8 | 31.6 | -1.0 | -3.0 | 0.1 | -9.8
CCOC(=O)c1cccc2c1-c1ccccc1/C2=N/O | 0.7 | 73.2* | 0.2 | -2.4 | 1.8 | 26.6
O=C(Nc1cccnc1)c1ccccc1NS(=O)(=O)c1ccc(F)cc1 | 1.5 | -15.8 | 0.1 | -0.6 | 0.7 | -0.3
Clc1ccc2c(N/N=C/c3cccc(Br)c3)ccnc2c1 | 3.7 | 98.7* | -0.1 | -10.0 | x | -10.3
O=C(Cc1nc2ccccc2[nH]1)c1ccc(Br)cc1 | -0.3 | 9.2 | -0.9 | -1.0 | -0.5 | -6.9
Cc1ccc(NC(=S)Nc2cccc3cnccc23)cc1 | 8.0 | 47.6 | 1.5 | -6.1 | -1.7 | -8.3
Cc1cccc(N2CCN(C(=O)C34CC5CC(CC(C5)C3)C4)CC2)c1C | 5.3 | 88.0* | 1.2 | -0.7 | 0.1 | -6.5
CCOCCn1c(N2CCN(c3ccccc3)CC2)nc2c1c(=O)n(C)c(=O)n2C | -2.5 | -18.4 | -0.5 | 0.6 | -0.5 | -9.5
CCOC(=O)N1CCC(NC(=O)c2cc(-c3ccc(F)cc3)[nH]c2C)CC1 | 11.8 | 67.3* | -1.0 | 0.8 | -0.3 | -7.9
S=C(Nc1cccc2ccccc12)NC1CCCCC1 | -0.7 | 74.7* | 0.9 | -12.2 | -0.1 | -0.9
COc1ccccc1/C=C/CN1CCCC(CO)(Cc2cccc(Cl)c2)C1 (stereo not drawn) | 1.0 | 65.0* | 0.8 | 3.3 | 0.8 | -3.6
CC(C)Cn1c(N)c(C(=O)NCC2CCCO2)c2nc3ccccc3nc21 (stereo not drawn) | 5.6 | 59.8* | -1.1 | -9.5 | -0.7 | -5.3
CC(=O)Nc1cccc(NC(C)=C(C#N)C#N)c1 | 0.6 | -3.2 | -0.2 | 1.4 | -0.1 | -10.3
c1ccc2c(c1)ncn2CCOCCOCCn1cnc2ccccc21 | x | -8.1 | -0.7 | 0.4 | -2.2 | 4.0
Cc1cc(-c2ccc(NC(=O)[C@@H]3CCCC[C@@H]3C(=O)O)c(C)c2)ccc1NC(=O)[C@@H]1CCCC[C@@H]1C(=O)O | 1.5 | 4.8 | 0.9 | -0.2 | -0.6 | 2.9
CSc1cccc(NC(=S)N(CCCN2CCCC2)Cc2cccn2Cc2ccc(Cl)cc2)c1 | -0.1 | 74.0* | 0.4 | -1.4 | 0.0 | -0.9
NC(=O)CSc1nnc(CNc2ccc(F)cc2)n1CC1CCCO1 (stereo not drawn) | -0.1 | 0.9 | 3.0* | -0.1 | 2.5 | -15.1
CCOc1cc(CN2CCN(C(=O)c3ccco3)CC2)ccc1OC | 1.0 | 5.5 | -0.8 | 2.7 | -2.3 | -2.4
Cc1cccc(NC(=S)N=Nc2c(O)n(CN3CCOCC3)c3ccccc23)c1C | -0.9 | 69.1* | -0.9 | 2.0 | 0.3 | -0.4
COC(=O)c1ccc(NC(=O)C(OC)c2ccccc2)cc1 (stereo not drawn) | 2.8 | -15.6 | 0.9 | 27.8 | -1.7 | -4.3
SMILES | L929 necroptosis | WT yeast gro inh | PERK inhibitor | TNF death inh | Redox H2O2 prof | PKD1 inh
CCOC(=O)C1=C(Cc2ccc(F)cc2)C(=O)c2ccccc2C1=O | -0.8 | 15.9 | 0.2 | -23.2 | 0.2 | 4.2
CS(=O)(=O)N1CCc2cc(C(=O)N3CCOCC3)ccc21 | -0.3 | 81.8* | 0.7 | -0.1 | 0.8 | 3.9
O=C(O)CCc1ccc(-c2ccc(F)cc2)n1Cc1ccco1 | 1.0 | 63.5* | 0.1 | -0.8 | 2.9 | -4.7
O=C(COC(=O)c1ccc[nH]c1=O)NC1CCCCC1 | -0.3 | x | 0.7 | 2.5 | x | x
CCOC(=O)c1c(NC(=O)CSc2nnc(C)c(=O)[nH]2)sc(C)c1-c1ccc(C)cc1 | -0.8 | x | 1.3 | -0.1 | x | x
CCN(CC)c1ccc(/C=C2\C(=O)c3ccc(C(=O)O)cc3C2=O)cc1 | x | 5.4 | 0.7 | 0.1 | -0.3 | -4.2
COc1cc(-c2nnc(SCC(=O)NC3CCS(=O)(=O)C3)o2)cc(OC)c1OC (stereo not drawn) | 0.7 | 12.6 | 0.5 | 0.5 | -0.7 | -8.3
Cc1ccc2c(c1)c(N=O)c(O)n2Cc1ccc(Cl)cc1 | 2.1 | 73.9* | -0.5 | -3.4 | -0.7 | 8.7
COc1ccc(O)c(-c2cc(C(F)(F)C(F)F)nc(-c3ccccc3)n2)c1 | -0.2 | -1.5 | 0.9 | -2.0 | -7.9 | -6.4
COc1ccc2oc(=O)c(-c3csc(Nc4cccc(O)c4)n3)cc2c1 | 2.6 | 74.0* | 1.8 | 0.5 | 0.1 | 4.4
Cn1c(CSc2ncccn2)nnc1SCC(=O)N1CCCc2ccccc21 | -1.0 | -5.9 | 0.3 | 0.3 | -0.7 | 3.9
CCOC(=O)C1CCCN(C(=O)c2cccc([N+](=O)[O-])c2C)C1 (stereo not drawn) | -1.8 | 4.1 | -0.2 | -0.7 | 0.4 | 10.3
O=c1cc(-c2ccc(C3CCCCC3)cc2)[nH][nH]1 | 0.6 | 68.8* | 0.1 | -2.1 | -1.3 | -2.4
Cc1ccnc(Nc2nc(-c3c(C)nc4sccn34)cs2)c1 | 27.8 | 80.7* | -1.5 | -5.4 | -0.6 | 0.4
O=C(COc1ccccc1)NCc1nnc2c3ccccc3c(-c3ccccc3)nn12 | 0.6 | -24.8 | -0.4 | 0.0 | 0.2 | -3.0
CC(Nc1ccc(Cl)cc1)c1cc(Cl)ccc1O (stereo not drawn) | -0.5 | 74.5* | 1.2 | 30.1 | -0.6 | 0.6
NNC(=O)c1ccc(COc2cccc3ccccc23)cc1 | 0.7 | 72.6* | 0.6 | 0.4 | 0.5 | -8.1
Clc1ccccc1Cn1c(/C=C/c2ccco2)nc2ccccc21 | -0.4 | 78.1* | -1.0 | -6.1 | 2.8 | -11.2
COc1ccc(C(C)=O)cc1CSc1nc2ccccc2c(=O)n1-c1cccc(C)c1 | -0.4 | 64.8* | -0.3 | 0.3 | 0.0 | -5.4
O=C1CSC(c2ccccc2Br)N1c1ccc(Cl)cn1 (stereo not drawn) | 0.2 | 67.2* | 0.4 | 2.9 | -0.5 | -1.9
[O-][n+]1c2c(nc3c1-c1ccccc1C3O)CCCC2 (stereo not drawn) | -0.3 | -3.9 | 0.2 | -0.7 | 8.1 | 3.4
O=c1cc(-c2ccc(Br)cc2)[nH][nH]1 | 2.0 | 6.0 | 2.9* | -0.9 | -0.4 | -6.3
CN(N)c1ccc2c(C(F)(F)F)cc(C(F)(F)F)nc2n1 | 2.5 | 21.4 | 0.4 | -0.6 | -1.6 | -2.8
Cc1csc(SCC(=O)NC(=O)NC2CCCC2)n1 | 3.3 | -1.6 | 0.9 | 56.1* | -2.2 | -10.2
O=C(/C=C/c1ccc2ccccc2n1)N1CCN(S(=O)(=O)c2ccc(F)cc2)CC1 | 27.6 | x | 0.4 | 4.6 | x | x
CC1CC2=C(NC(=S)NC2c2cccc(F)c2)/C(=C/c2cccc(F)c2)C1 (stereo not drawn) | -0.9 | 61.3* | 0.4 | -2.6 | -1.1 | -1.5
CC1CCc2nc(NC(=O)Cc3cccs3)sc2C1 (stereo not drawn) | 0.1 | 27.4 | 0.2 | 8.0 | 1.2 | -6.1

Compound activity deposited in PubChem BioAssay by several laboratories.
